Data taken from PubChem BioAssay AID504332 (National Center for Advancing Translational Sciences (NCATS), 2011).
The whole screen tested about 350,000 compounds, of which about 31,000 (8.9%) were called active. Not shown: some 15% with an inconclusive outcome. Shown is part of a subset that was picked to be rich in actives. Unmarked numbers belong to inactive results. Calls come from the whole dose curve; as a rule, active = well fitted inhibition curve with a large enough effect; inconclusive = small, poorly fitted or top-dose-only effect; inactive = no such curve, though single readings can be large or run the other way.

target: Histone-lysine N-methyltransferase EHMT2 (Homo sapiens) (UniProt Q96KQ7); assay: qHTS Assay for Inhibitors of Histone Lysine Methyltransferase G9a; settings: G9a H3K9 monomethylation, AlphaScreen, 2 h; series mostly up to 59 µM; activity, negative = inhibition: at the top concentration; note: nearly all actives have a fitted effect of over 75% in size
Description: Methylated lysines, on the N-terminal tails of histone proteins serve as epigenetic markers to recruit factors that can then modify local chromatin structure to lead to functional consequences. G9a and other members of the SUV39 family of the SET domain-containing superfamily of histone lysine methyltransferases (HMT) have been identified to specifically methylate Lys9 of histone H3 (H3K9). G9a catalyzes the mono- and di-methylation of H3K9 in mammalian euchromatic regions, where the resulting H3K9me2 is indicative of transcriptional repression. […] The inhibition of G9a will result in transcriptional activation and work synergistically with DNA methyltransferase and histone deacetylase inhibitors, to kill cancer cells. This qHTS assay for identification of G9a inhibitors is a chemiluminescence based AlphaScreen (PerkinElmer). Methylation of biotinylated-histone peptide is measured through specific antibody-based detection, in conjunction with streptavidin-coated donor and anti-IgG antibody-coated acceptor beads. The method is particularly well suited for detection of inhibitors acting by the desired histone peptide competitive mechanism and is applicable to testing other HMTs. Although AlphaScreen has significant advantages with its utility in a variety of epigenetic target assays, the primary screening data provided in this deposition should be used with caution due to the prevalence of screening artifacts. An AlphaScreen counterscreen is highly recommended to be run against any putative actives to eliminate non specific artifacts. Alternatively, one can use other AlphaScreen assays in PubChem to filter out promiscuous hits. Quinn et al. A chemiluminescence-based method for identification of histone lysine methyltransferase inhibitors. Mol Biosyst 6(5): 782-8. 2010. PMID: 20567762 [2] Baell,Holloway. New substructure filters for removal of pan assay interference compounds (PAINS) from screening libraries and for their exclusion in bioassays. J Med Chem. 53(7):2719-40. 2010. PMID: 20131845 NIH Molecular Libraries Probe Production Network [MLPCN] NIH Chemical Genomics Center [NCGC] Structural Genomics Consortium (SGC) NIH Grant: 5U54 MH084681-02
To each well of a 1,536w plate, 2ul of HMT enzyme (final 20nM) were added, using a nanoliter dispenser. The G9a- and GLP-inhibitor BIX-01294 (CID: 25150857) are used as an intraplate control, with a 16-point titration in duplicate. A Kalypsys pin-tool transferred 23nl of library compound solution in DMSO to each well. Following a 15 min incubation of enzyme with compounds at room temperature, 1ul mixture of b-H3K9 peptide substrate (final 500nM) and SAM cofactor (final 20uM) were added. Reactions were allowed to proceed at room temperature for 2 hours. Methylated b-H3K9 peptide product was detected with 0.5 ug/mL rabbit polyclonal anti-monomethyl histone H3K9 antibody (Abcam Inc., Cambridge, MA) and 20 ug/mL each streptavidin-coated donor and anti-rabbit IgG acceptor AlphaScreen beads. Antibody and beads were added in a 1ul dispense, for a final volume of 4ul, and plates were incubated, protected from the light, for 10 min at room temperature. Microplates were then read on an EnVision multilabel plate reader using the 1,536 plate HTS AlphaScreen aperture (excitation time 80 ms, measurement time 240 ms).
% is set by controls: 0 for no effect and ±100 for the full control effect; potency is the fitted concentration of half-maximal effect.

Sequence of Histone-lysine N-methyltransferase EHMT2 (Homo sapiens) (Q96KQ7 913-1193 limits assumed): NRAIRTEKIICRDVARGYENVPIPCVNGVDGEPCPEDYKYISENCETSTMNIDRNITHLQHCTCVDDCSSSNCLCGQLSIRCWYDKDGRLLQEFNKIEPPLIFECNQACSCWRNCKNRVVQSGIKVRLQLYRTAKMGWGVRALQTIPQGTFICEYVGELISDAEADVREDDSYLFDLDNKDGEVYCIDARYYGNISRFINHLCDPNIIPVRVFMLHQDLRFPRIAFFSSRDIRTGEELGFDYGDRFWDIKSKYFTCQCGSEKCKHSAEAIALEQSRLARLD

| Structure (SMILES) | Potency | activity, negative = inhibition |
| --- | --- | --- |
| COc1cccc(CNC(=O)COC(=O)CN2C(=O)NC3(CCCCC3C)C2=O)c1 (configuration not stated) |  | 7.7% [at 12.7 µM] |
| O=C(CCc1nc(CN2CCN(S(=O)(=O)c3ccc(F)cc3)CC2)no1)N1CCCCC1 |  | -32.6% |
| N#C/C(=C\C1=C(N2CCOCC2)C(=C\c2ccccc2)/CC1)C(=O)Nc1ccccc1F | 7.08 µM (active) |  |
| CCN(CC)CCn1c2c(c(SCC(=O)Nc3nc4ccccc4s3)nc1=O)CCCC2 |  | 5.88% [at 0.501 µM] |
| Fc1ccc(Nc2nc(SCc3ccccc3Cl)nc3ccccc23)cc1 |  | 24.3% |
| COc1ccc(Br)cc1/C=N/n1c(C)nnc1C |  | 4.01% |
| COc1ccccc1C(=O)NCC(=O)NCCSc1ccc(Br)cc1 |  | 2.21% |
| COc1ccccc1C(=O)COC(=O)CSCC(=O)Nc1cc(C)on1 |  | -33.7% [at 102 µM] |
| O=C(Nc1nc(-c2ccc(-c3ccccc3)cc2)cs1)c1cnccn1 |  | 23.9% |
| COc1cccc(NC(=O)COC(=O)/C=C/c2ccco2)c1 |  | 13.7% [at 2.33 µM] |
| Cc1cc(OC(C)C(=O)NC2CC(C)(C)NC(C)(C)C2)c2c(C)cc(=O)oc2c1 (configuration not stated) |  | 15.6% [at 102 µM] |
| Cc1ccc(Cn2c(=O)n(-c3ccc(C)cc3)c(=O)c3c2c2cc(C)ccc2n3C)cc1 |  | -5.57% |
| CC(C)(C)N(CC#CCC(O)(c1ccccc1)C1CCCC1)CCO (configuration not stated) | 10 µM (active) |  |
| COc1cc(NS(=O)(=O)c2ccc(NC(C)=O)cc2)cc(OC)c1 |  | -9.27% |
| Cc1nc(N)sc1N=Nc1c(C)n(C)n(-c2ccccc2)c1=O |  | -3.39% [at 12.7 µM] |
| CC(C)CN(C(=O)CSc1nncn1C)C1CCS(=O)(=O)C1 (configuration not stated) |  | 7.97% [at 2.33 µM] |
| Cc1ccc(CNC(=O)Cn2cnc(S(=O)(=O)N3CCCCC3)c2)o1 |  | 5.58% |
| CCCCSc1nc2ccccc2[nH]1 |  | 15.5% [at 102 µM] |
| CC(=O)OCCN(CCCn1c(-c2ccncc2)nc2ccccc21)c1nc(-c2ccc(C)cc2)cs1 | 56.2 µM (active) |  |
| C=C1c2cc(CC)ccc2NC(=O)N1c1ccc(C)cc1 | 11.2 µM (active) |  |
| CC(CCO)Nc1nc2c([nH]1)c(=O)n(C)c(=O)n2C (configuration not stated) |  | -11% |
| CCOC(=O)c1c(NC(=O)CSc2cn(CC)c3ccccc23)sc2c1CCC2 | 56.2 µM (active) |  |
| O=C(NCc1cccc(Cl)c1)C1CCN(c2nnc(N3CCCC3=O)s2)CC1 |  | 36.7% [at 102 µM] |
| COc1ccc(CCn2c(-c3ccco3)nc3nc4ccccc4nc32)cc1OC |  | -36.8% [at 12.7 µM] |

| Structure (SMILES) | Potency | activity, negative = inhibition |
| --- | --- | --- |
| CC(=O)N1CCOc2ccc(S(=O)(=O)N3CCC(C(=O)Nc4ccccc4F)CC3)cc21 |  | -2.87% [at 102 µM] |
| CCOC(=O)c1oc2c(CN3CCN(CCO)CC3)c(O)c(CC)cc2c(=O)c1-c1nc2ccccc2s1 | 17.8 µM (active) |  |
| O=C(Nc1cc(Cl)cc(Cl)c1)C(NCCCO)c1ccccc1 (configuration not stated) |  | 1.16% [at 102 µM] |
| Cc1ccccc1OCCC(=O)OCC(=O)NCCc1ccc(S(N)(=O)=O)cc1 |  | -2.83% [at 12.7 µM] |
| COc1cc(/C=C2/C(=O)NN(c3ccc(F)cc3)C2=O)cc([N+](=O)[O-])c1O | 39.8 µM (active) |  |
| COc1ccccc1N1CCN(C(=O)C2Cc3ccccc3CN2C(=O)c2ccco2)CC1 (configuration not stated) |  | 12.2% |
| COc1ccc(-c2cc(C(F)(F)F)nc(SCC(=O)N(C)Cc3ccccc3)n2)cc1OC |  | 16.6% |
| Cc1nnc(NC(=O)/C=C/c2ccco2)s1 | 31.6 µM (active) |  |
| CCc1ccc(S(=O)(=O)c2nnn3c2nc(N2CCN(CC)CC2)c2sccc23)cc1 |  | -45.5% |
| COc1cc(OC)c(NC(=O)c2c3c(nn2C)-c2ccccc2SC3)cc1Cl |  | -9.51% |
| COc1cccc(CNC(=O)CCc2nc(-c3ccc(C)cc3)no2)c1 |  | 20.6% |
| O=C(CSC(=S)N1CCOCC1)c1ccccc1 | 7.08 µM (active) |  |
| Cc1ccc(-n2ncc3c(NCCCn4ccnc4)ncnc32)cc1Cl |  | -32.6% |
| COc1ccc(NC(=O)c2ccc3oc(=O)c(S(=O)(=O)c4ccc(F)cc4)cc3c2)c(OC)c1 |  | -2.82% |
| CCc1cccc(NC(=O)COC(=O)C2CCN(c3ccc(C(F)(F)F)cn3)CC2)c1 |  | 10.8% [at 0.501 µM] |
| COc1cccc(-c2noc(C3CCCN(C(=O)c4ccc(F)cc4)C3)n2)c1 (configuration not stated) |  | 21.1% [at 102 µM] |
| COc1ccccc1CNC(=O)Cn1nc(C)c2nn(-c3ccc(Cl)cc3)c(C)c2c1=O |  | 10.4% |
| Cc1sc2nc(CSCC(=O)NC3CCCCC3)[nH]c(=O)c2c1C |  | -8.21% [at 0.501 µM] |
| Cc1cccc(NC(=O)c2ccc3nsnc3c2)c1C | inactive |  |
| O=C(CCc1nc(-c2ccccc2)no1)Nc1cccc(C(=O)NC2CC2)c1 |  | -5.9% [at 12.7 µM] |
| CCc1ccccc1NC(=O)CSc1nc(C)c(C(=O)Nc2ccccc2)c(-c2ccc(Cl)cc2)c1C#N |  | 24.8% |
| CC(=NCc1ccco1)c1c(C(F)(F)F)[nH]n(-c2nc3ccccc3s2)c1=O |  | 1.72% [at 12.7 µM] |
| COC(=O)c1sc(N2CCN(Cc3ccccc3)CC2)nc1N |  | -23.6% [at 102 µM] |
